Inconclusive results are not listed. Unmarked numbers belong to inactive results. Activity calls are given as the source filed them. The call rests on the fitted dose curve; in most records, active means well fitted cell-killing curve with a large enough effect in the repeat runs; inconclusive means weak or mixed curves, or effect the other way; inactive means flat fitted curve, though single readings scatter.
assay: Caspase-3/7 induction in HepG2 cells by small molecules, qHTS cell viability counter screen (AID 1346981); details: CellTiter-Fluor fluorescence, 17 h; series mostly up to 92.4 µM; activity change, negative = cytotoxicity: at the top concentration; further: nearly all actives have a fitted effect of over 30% in size
Text: U.S. Tox21 Program National Center for Advancing Translational Sciences [NCATS] NIH Chemical Genomics Center [NCGC] U.S. Environmental Protection Agency [EPA] National Institutes of Environmental Health Sciences [NIEHS] National Toxicology Program [NTP] U.S. Food and Drug Administration [FDA] Tox21 Assay Overview: Apoptosis is a process of programmed cell death and plays a central role in the development of multicellular organisms. It is a highly regulated process and induces cell death by activating caspases, which are the members of cysteine aspartic acid-specific protease (caspase) family. Caspases involved in apoptosis are classified by their mechanism of action as initiator caspases (caspase-2, -8, -9 and -10) and executioner caspases (caspase-3, -6, and -7). Inhibition of apoptosis results in number of cancers, autoimmune diseases, inflammatory diseases and viral infection. To identify small molecule compounds that induce apoptosis, a homogeneous, luminescent Caspase-Glo 3/7 assay was used. Wild type HepG2 cells were used to screen Tox21 libraries for identifying caspase-3/7 activity inducers. Also cytotoxicity of the compounds was tested in parallel by measuring the cell viability using CellTiter-Fluor assay system in the same wells.
Tox21 Assay Protocol Summary: HepG2 cells were dispensed at 2,000 per well in 5uL of culture medium into white solid bottom 1536-well plates (Corning Life Sciences, Corning, NY) using a Multidrop Combi (Thermo Scientific, Waltham, MA) dispenser. The assay plates were incubated at 37 C and 5% CO2 for 5hr, and then 23nL of compounds dissolved in DMSO and positive control were transferred using a Pintool station ([…], San Diego, CA). The assay plates were incubated at 37C and 5% CO2 for 17hr. For cytotoxicity read, after 16hr incubation at 37C, 1uL CellTiter-Fluor reagent (Promega Corporation, Madison, WI) was added to each well of the assay plates using Flying Reagent Dispenser (FRD, Aurora Discovery, San Diego, CA). After 1hr incubation at 37C and 5% CO2, the fluorescence signal was quantified using a ViewLux plate reader (PerkinElmer, Shelton, CT).
On the % scale 0 is the no-effect control and ±100 the full control effect; potency means the concentration at half of the fitted maximal effect.

With `Oc1cc(O)c(Cl)cc1Cl` as the molecule, how does the “activity change, negative = cytotoxicity” value read?
The value was 2.4%.

For `CCC(C)(C)C1CCC(O)CC1` (stereo not given), which “activity change, negative = cytotoxicity” value is on record?
The value was 5.15%.

Which “activity change, negative = cytotoxicity” value does the source give for `Cn1c(=O)c2c(ncn2CC(=O)O)n(C)c1=O` here?
Its value is 1.6% [at 42.5 µM].

For `CCCCN(CCCC)C(=S)SSC(=S)N(CCCC)CCCC`, which “activity change, negative = cytotoxicity” value is on record?
Its value is 10.8%.

With `CC(C)CCCC(=O)O` as the molecule, how does the “activity change, negative = cytotoxicity” value read?
Its value is 0.861%.

For `CC(C)c1nnc2ccc(-c3ocnc3-c3cc(F)ccc3F)cn12`, which “activity change, negative = cytotoxicity” value is on record?
Its value is 8.06%.

For `CC(Cl)C(Cl)Cl` (stereo not given), which “activity change, negative = cytotoxicity” value is on record?
The value was -1.32%.

For `O=C(CS)OCCOC(=O)CS`, which “activity change, negative = cytotoxicity” value is on record?
The value was 4.14%.

Which “activity change, negative = cytotoxicity” value does the source give for `COC(=O)Nc1nc2ccc(C(=O)c3cccs3)cc2[nH]1` here?
The value was -5.11% [at 42.5 µM].

Which “activity change, negative = cytotoxicity” value does the source give for `CCCCC(CC)CNCC(CC)CCCC` (stereo not given) here?
The value was 4.35%.

Which “activity change, negative = cytotoxicity” value does the source give for `CCCCCCCCCOC(C)=O` here?
The value was 0.403%.

For `Cc1nc2ccccc2s1`, which “activity change, negative = cytotoxicity” value is on record?
The value was 7.59%.

Which “activity change, negative = cytotoxicity” value does the source give for `Cc1ccnc2ccccc12` here?
Its value is -2.32%.

Which “activity change, negative = cytotoxicity” value does the source give for `C[Si]1(C)O[Si](C)(C)O[Si](C)(C)O1` here?
The value was -0.867%.

For `C(=C\c1ccccc1)/CN1CCN(C(c2ccccc2)c2ccccc2)CC1`, which “activity change, negative = cytotoxicity” value is on record?
The value was -0.51% [at 42.5 µM].

Which “activity change, negative = cytotoxicity” value does the source give for `O=C(CCCN1CCC(O)(c2ccc(Br)cc2)CC1)c1ccc(F)cc1` here?
Its value is -10.6% [at 42.5 µM].

For `C=CCNc1nc(NCC=C)nc(N2CCN(C(c3ccc(F)cc3)c3ccc(F)cc3)CC2)n1`, which “activity change, negative = cytotoxicity” value is on record?
The value was -2.16% [at 42.5 µM].

Which “activity change, negative = cytotoxicity” value does the source give for `CCCCCCCCCCCCCCC[C@H](O)[C@@H](N)CO` here?
The value was -10.5% [at 42.5 µM].

Which “activity change, negative = cytotoxicity” value does the source give for `O=C(CCCCCCCCC#CI)Oc1ccccc1` here?
The value was 1.72% [at 42.5 µM].

Which “activity change, negative = cytotoxicity” value does the source give for `C/C=C(\C)C(=O)OCCC(C)CCC=C(C)C` (stereo not given) here?
The value was 2.32%.

Which “activity change, negative = cytotoxicity” value does the source give for `CCCCCCCCSCCO` here?
The value was -1.99%.

With `CCCOC(=O)c1ccc(N)cc1` as the molecule, how does the “activity change, negative = cytotoxicity” value read?
The value was -0.247% [at 42.5 µM].

Which “activity change, negative = cytotoxicity” value does the source give for `CC(=O)CC(c1ccc([N+](=O)[O-])cc1)c1c(O)c2ccccc2oc1=O` (stereo not given) here?
The value was -10.5% [at 42.5 µM].

With `OCCSc1ccccc1` as the molecule, how does the “activity change, negative = cytotoxicity” value read?
Its value is 1.23%.

With `CCCC1C(CC)=CC(CC)=CN1c1ccccc1` (stereo not given) as the molecule, how does the “activity change, negative = cytotoxicity” value read?
Its value is -8.73%.

With `CCC(=O)Oc1ccc(/C(CC)=C(\CC)c2ccc(OC(=O)CC)cc2)cc1` as the molecule, how does the “activity change, negative = cytotoxicity” value read?
The value was -6.78%.

Which Potency does the source give for `COCCOC(=O)C1=C(C)NC(C)=C(C(=O)OC/C=C/c2ccccc2)C1c1cccc([N+](=O)[O-])c1` (stereo not given) here?
The Potency was 29.8 µM (active).

With `O=C1OCCN1/N=C/c1ccc([N+](=O)[O-])o1` as the molecule, how does the “activity change, negative = cytotoxicity” value read?
The value was -1.6% [at 42.5 µM].

With `O=C(O)c1snc(Cl)c1Cl` as the molecule, how does the “activity change, negative = cytotoxicity” value read?
Its value is -1.41%.

With `CO/N=C1\CN(c2nc3c(cc2F)c(=O)c(C(=O)O)cn3C2CC2)CC1CN` (stereo not given) as the molecule, how does the “activity change, negative = cytotoxicity” value read?
Its value is -11% [at 42.5 µM].

For `c1ccc(COCc2ccccc2)cc1`, which “activity change, negative = cytotoxicity” value is on record?
Its value is -0.685%.

For `COC(=O)c1cc(Cl)ccc1NS(=O)(=O)C(F)(F)F`, which “activity change, negative = cytotoxicity” value is on record?
The value was 1.89% [at 42.5 µM].

With `O=C(C(=O)c1ccccc1)c1ccccc1` as the molecule, how does the “activity change, negative = cytotoxicity” value read?
The value was 0.0694%.

Which “activity change, negative = cytotoxicity” value does the source give for `NCC1CCCC(CN)C1` (stereo not given) here?
Its value is -0.263%.

With `CCCCCCCCCCCC[N+](C)(C)CCCS(=O)(=O)[O-]` as the molecule, how does the “activity change, negative = cytotoxicity” value read?
The value was -1.47%.

Which “activity change, negative = cytotoxicity” value does the source give for `CC(C)C(=O)O` here?
Its value is 5.1%.

Which “activity change, negative = cytotoxicity” value does the source give for `O=C(CCCN1CCN(c2ccc(F)cc2)CC1)NC1c2ccccc2CSc2ccccc21` (stereo not given) here?
The value was -10.9% [at 42.5 µM].

Which “activity change, negative = cytotoxicity” value does the source give for `C=CC(=O)NCOCC(C)C` here?
The value was -1.76%.

With `CCCCC/C(=C\c1ccccc1)CO` as the molecule, how does the “activity change, negative = cytotoxicity” value read?
Its value is -6.88%.

Which “activity change, negative = cytotoxicity” value does the source give for `CCCCCCCCCCCC(=O)[O][Sn]([CH2]CCC)([CH2]CCC)[O]C(=O)CCCCCCCCCCC` here?
The value was 5.24% [at 42.5 µM].

Source: PubChem BioAssay (Tox21)
